Consider seven compounds from PubChem BioAssay (NCATS).

Where “and” joins values, the source holds several entries; their conditions need not be identical. Equal entries are not always repeated. Unmarked numbers belong to inactive results. Inconclusive results are not listed. Calls of active or inactive are those of the source. Unless noted, calls follow the shape of the dose curve; as a rule, active = well fitted curve in the direction sought with a large enough effect; inconclusive = small, poorly fitted or top-dose-only effect, or another doubt; inactive = no such curve, though single readings can be large; an effect the other way counts as inactive or inconclusive.

For experiment [1], the target named is Cytochrome P450 3A4 (Homo sapiens) (UniProt P08684). Put plainly: qHTS Assay for Inhibitors and Substrates of Cytochrome P450 3A4 (AID 884). Also: nearly all actives have a fitted effect of over 50% in size. Also: potency is read from the fitted curve at half-maximal effect. In outline:
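20 nM human CYP3A4 with 25 uM Luciferin-PPXE (at KM) in 200 mM KPO4, preincubated 10 min with compound; NADPH regeneration started a 60 min RT reaction. Luciferin detected by luminescence, normalized to 57 uM ketoconazole as full inhibition.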
On the technique in general: qHTS replaces the single test concentration by a dilution series.

Experiment [2] can be described thus: Cell Viability - LYMP2-001 (AID 921). Also: nearly all actives have a fitted effect of over 70% in size. Also: potency is read from the fitted curve at half-maximal effect. In outline: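 Human lymphoblastoid LYMP2-001 cells, 2500 per well, in complete medium, treated 24 h at 37 C. Viability from cellular ATP by CellTiter-Glo luminescence; AC50 from Hill-equation fits of qHTS concentration-response.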
A short description of experiment [3]: MultiTox-Fluor Cytotoxicity Assay - LYMP1-002 - Live Cells (AID 955). Also: potency is read from the fitted curve at half-maximal effect. In short, it runs like this: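 Cytotoxicity in the human lymphoblastoid line LYMP1-002 is measured as loss of live-cell protease activity after 16 h treatment in complete culture medium. AC50 is derived from Hill-equation fits of qHTS concentration-response data.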
Experiment [4] is described as follows: MultiTox-Fluor Cytotoxicity Assay - LYMP1-003 - Dead Cells (AID 961). Also: nearly all actives have a fitted effect of over 70% in size. Also: potency is read from the fitted curve at half-maximal effect. In short, it runs like this:
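LYMP1-003 human lymphoblastoid cells (2500/well) exposed to compound 16 h at 37 C in complete medium; dead-cell protease read with bis-AAF-R110 fluorescence (Ex/Em 485/520) after 60 min at room temperature. Normalized to DMSO and 15 uM tetraoctylammonium bromide; AC50 from Hill fit.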

Experiment [5] in a line: Cell Viability - LYMP2-004 (AID 966). Also: nearly all actives have a fitted effect of over 65% in size. Also: potency is read from the fitted curve at half-maximal effect. In short, it runs like this:
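Acute toxicity is scored as a concentration-dependent drop in intracellular ATP, quantified by luciferase luminescence, in human lymphoblastoid cells exposed to compound for 24 hr. AC50 derives from Hill-equation modelling.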

Experiment [6] in a line: Cell Viability - LYMP2-019 (AID 973). Also: nearly all actives have a fitted effect of over 55% in size. Also: potency is read from the fitted curve at half-maximal effect. In outline:
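Cells plated at 2500/well and allowed 5 hr at 37 C before compound addition. After 24 hr incubation, CellTiter-Glo reagent was added, plates sat 30 min at room temperature, and luminescence was recorded.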

A short description of experiment [7]: Cell Viability - LYMP2-008 (AID 980). Also: nearly all actives have a fitted effect of over 60% in size. Also: potency is read from the fitted curve at half-maximal effect. In short, it runs like this:
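Acute cytotoxicity is scored as concentration-dependent loss of cellular ATP in a human lymphoblastoid line after 24 hr treatment at 37 C. ATP is quantified by luciferase luminescence.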

A short description of experiment [8]: Cell Viability - LYMP2-016 (AID 984).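 Also: cells exposed to compound for 24 hours at 37 °C; nearly all actives have a fitted effect of over 55% in size.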 Also: potency is read from the fitted curve at half-maximal effect. In outline:
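Human lymphoblastoid LYMP2-016 cells, 2500 per well, treated with compounds for 24 h at 37 C. Viability read as intracellular ATP by CellTiter-Glo luminescence after 30 min at room temperature; AC50 from Hill fits of concentration-response.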

The nature of experiment [9]: Cell Viability - LYMP2-018 (AID 985).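 Also: compound exposure lasted 24 hr at 37 °C; nearly all actives have a fitted effect of over 50% in size.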 Also: potency is read from the fitted curve at half-maximal effect. In short, it runs like this: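 Acute cytotoxicity is scored as a concentration-dependent drop in intracellular ATP after 24 hr exposure of the lymphoblastoid line in complete culture medium, measured by luciferase luminescence. Potency is expressed as AC50 from Hill modelling.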
A short description of experiment [10]: Cell Viability - LYMP2-020 (AID 986). Also: nearly all actives have a fitted effect of over 55% in size. Also: potency is read from the fitted curve at half-maximal effect. In outline: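 Acute cytotoxicity in a human lymphoblastoid line is scored as a concentration-dependent fall in cellular ATP after 24 hr at 37 C in complete medium. The positive control is tetraoctylammonium bromide, and potency is given as Hill-fit AC50.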
Experiment [11] in a line: Cell Viability - LYMP2-022 (AID 987). Also: nearly all actives have a fitted effect of over 55% in size. Also: potency is read from the fitted curve at half-maximal effect. In short, it runs like this:
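Acute toxicity in a human lymphoblastoid line is scored as decreased intracellular ATP after 24 hr compound treatment at 37 C. ATP is measured by CellTiter-Glo luminescence; curves are fitted with the Hill equation to give AC50.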

Experiment [12] is described as follows: Cell Viability - LYMP2-024 (AID 988). Also: nearly all actives have a fitted effect of over 60% in size. Also: potency is read from the fitted curve at half-maximal effect. In outline: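 Acute toxicity is measured as concentration-dependent loss of intracellular ATP in a human lymphoblastoid line treated 24 hours at 37 C. Luciferase luminescence quantifies ATP; AC50 values come from standard Hill-equation modelling.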
Experiment [13] in a line: Cell Viability - LYMP1-002 - Assay at 40 hr (AID 994). Also: nearly all actives have a fitted effect of over 60% in size. Also: potency is read from the fitted curve at half-maximal effect. In outline: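 Viability in the human lymphoblastoid line was measured as intracellular ATP via CellTiter-Glo after 40 hr compound exposure. Tetraoctylammonium bromide served as positive control.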
The nature of experiment [14]: qHTS assay for small molecule agonists of the antioxidant response element (ARE) signaling pathway (AID 651741; active = well fitted activation curve with a large enough effect in the signal ratio; the % refers to the signal ratio; also: potency is read from the fitted curve at half-maximal effect; as to activation: % of control where 0% means no effect). In outline:
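Seeding 2,000 ARE-bla HepG2 cells per well preceded a 5 h incubation at 37 C/5% CO2 and a 16 h compound exposure at 37 C. Beta-lactamase reporter activity was then quantified by fluorescence after 2 h with LiveBLAzer B/G FRET substrate.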

Experiment [15] concerns the target Tumor necrosis factor (Homo sapiens) (UniProt P01375). Put plainly: qHTS assay to identify small molecules that stimulate Tumor Necrosis Factor-alpha (TNF-alpha) secretion (AID 651757; active = well fitted curve in the direction sought with a large enough effect in the signal ratio; the % refers to the signal ratio; also: 0% is about no effect). In short, it runs like this:
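Secreted TNF-alpha from compound-treated THP-1 cells (17 hrs, 37 C) was quantified with a homogeneous time-resolved fluorescence antibody assay.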

Experiment [16] is described as follows: qHTS assay for environmental chemicals that activate the Aryl hydrocarbon Receptor (AhR) signaling pathway (AID 651777). Also: % of control where 0% means no effect; nearly all actives have a fitted effect of over 15% in size. Particulars: 1A2-DRE human hepatoma cells, luciferase, 24 h; activation: stronger effect = higher value. In outline: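 Induction of CYP1A2 transcription through AhR is detected by luciferase in 1A2-DRE hepatoma cells. Compounds or DMSO act for 24 hr at 37 C before a 30 min One-Glo step at room temperature.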

Experiment [17] can be described thus: qHTS assay for small molecule antagonists of the retinoid-related orphan receptor gamma (ROR-gamma) signaling pathway - cell viability counter screen (AID 720652; active = well fitted curve in the direction sought with a large enough effect in the repeat runs; an effect the other way counts as inactive or inconclusive;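 also: compound exposure lasted 16 hr before ATP read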; also: potency is read from the fitted curve at half-maximal effect). In outline:
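Cytotoxicity is quantified via intracellular ATP (CellTiter-Glo luminescence) in doxycycline-induced CHO ROR response element-luciferase reporter cells treated with compound for 16 hr at 37 C, 5% CO2.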

The target of experiment [18] is Nuclear receptor subfamily 1 group I member 2 (Rattus norvegicus) (UniProt Q9R1A7). In words: qHTS assay for small molecule activators of the rat pregnane X receptor (rPXR) signaling pathway (AID 651751; call rule not given here; also: 0% is about no effect). Particulars: rPXR reporter cells, luciferase (One-Glo), 24 h.
Chain of Nuclear receptor subfamily 1 group I member 2 (Rattus norvegicus) (Q9R1A7 whole entry, looked up): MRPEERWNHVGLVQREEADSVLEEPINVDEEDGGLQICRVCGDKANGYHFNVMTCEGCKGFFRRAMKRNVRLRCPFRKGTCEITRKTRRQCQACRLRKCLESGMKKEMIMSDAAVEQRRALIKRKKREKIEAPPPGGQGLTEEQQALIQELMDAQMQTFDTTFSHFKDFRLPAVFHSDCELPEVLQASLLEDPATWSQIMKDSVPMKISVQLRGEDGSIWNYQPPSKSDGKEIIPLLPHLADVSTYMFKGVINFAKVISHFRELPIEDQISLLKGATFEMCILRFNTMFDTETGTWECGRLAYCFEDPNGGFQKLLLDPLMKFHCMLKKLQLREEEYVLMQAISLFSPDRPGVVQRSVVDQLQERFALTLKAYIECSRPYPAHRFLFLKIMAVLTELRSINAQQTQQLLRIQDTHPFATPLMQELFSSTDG
Experiment [19] deals with Glucocorticoid receptor (Homo sapiens) (UniProt P04150). In words: qHTS assay for small molecule agonists of glucocorticoid receptor signaling (AID 588532; active = well fitted curve in the direction sought with a large enough effect in the signal ratio, with a control signal flat; the % refers to the signal ratio;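 also: 100% = dexamethasone at 0.1 µM and 0% = DMSO only wells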). Particulars: HeLa MMTV-bla, beta-lactamase ratio, agonist, 18 h; stronger effect = higher value; percent of dexamethasone control, DMSO zero. In short, it runs like this: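 Agonist-mode qHTS: GRE-driven beta-lactamase in HeLa cells exposed 18 h to titrated compounds (up to 92 uM), then CCF4 ratio read after 2 h at RT; Hill-fitted EC50, efficacy relative to 0.1 uM dexamethasone.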
Chain of Glucocorticoid receptor (Homo sapiens) (P04150 whole entry, looked up): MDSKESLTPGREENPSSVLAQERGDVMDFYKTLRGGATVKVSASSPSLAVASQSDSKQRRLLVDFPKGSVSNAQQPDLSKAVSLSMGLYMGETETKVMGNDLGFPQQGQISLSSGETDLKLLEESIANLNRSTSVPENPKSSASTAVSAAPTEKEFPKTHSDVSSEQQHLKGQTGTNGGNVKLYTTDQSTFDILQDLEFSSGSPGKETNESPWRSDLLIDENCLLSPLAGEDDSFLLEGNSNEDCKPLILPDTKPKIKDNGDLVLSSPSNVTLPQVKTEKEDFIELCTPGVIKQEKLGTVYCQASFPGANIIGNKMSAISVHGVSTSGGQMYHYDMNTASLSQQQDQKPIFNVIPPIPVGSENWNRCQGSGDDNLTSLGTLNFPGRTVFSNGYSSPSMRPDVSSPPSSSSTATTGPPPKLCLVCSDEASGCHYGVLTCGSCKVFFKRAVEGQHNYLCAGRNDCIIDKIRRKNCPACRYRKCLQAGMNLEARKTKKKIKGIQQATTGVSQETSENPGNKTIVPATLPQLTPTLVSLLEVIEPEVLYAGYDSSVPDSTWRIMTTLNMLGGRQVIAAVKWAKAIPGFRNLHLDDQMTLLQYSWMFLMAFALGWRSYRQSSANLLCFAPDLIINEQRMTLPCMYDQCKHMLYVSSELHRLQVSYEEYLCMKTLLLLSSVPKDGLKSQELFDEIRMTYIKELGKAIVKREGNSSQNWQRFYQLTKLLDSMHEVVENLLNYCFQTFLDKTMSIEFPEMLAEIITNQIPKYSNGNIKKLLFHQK

For experiment [20], the target named is Nuclear receptor ROR-gamma (Homo sapiens) (UniProt P51449). In words: qHTS assay for small molecule antagonists of the retinoid-related orphan receptor gamma (ROR-gamma) signaling pathway (AID 651802). Also: nearly all actives have a fitted effect of over 60% in size. Also: potency is read from the fitted curve at half-maximal effect. In outline: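 Antagonism is scored as a fall in luminescence from a RORE-luciferase reporter in CHO cells expressing ROR under a TET-inducible promoter, measured 16hr after doxycycline induction in the presence of compound.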
Chain of Nuclear receptor ROR-gamma (Homo sapiens) (P51449 whole entry, looked up): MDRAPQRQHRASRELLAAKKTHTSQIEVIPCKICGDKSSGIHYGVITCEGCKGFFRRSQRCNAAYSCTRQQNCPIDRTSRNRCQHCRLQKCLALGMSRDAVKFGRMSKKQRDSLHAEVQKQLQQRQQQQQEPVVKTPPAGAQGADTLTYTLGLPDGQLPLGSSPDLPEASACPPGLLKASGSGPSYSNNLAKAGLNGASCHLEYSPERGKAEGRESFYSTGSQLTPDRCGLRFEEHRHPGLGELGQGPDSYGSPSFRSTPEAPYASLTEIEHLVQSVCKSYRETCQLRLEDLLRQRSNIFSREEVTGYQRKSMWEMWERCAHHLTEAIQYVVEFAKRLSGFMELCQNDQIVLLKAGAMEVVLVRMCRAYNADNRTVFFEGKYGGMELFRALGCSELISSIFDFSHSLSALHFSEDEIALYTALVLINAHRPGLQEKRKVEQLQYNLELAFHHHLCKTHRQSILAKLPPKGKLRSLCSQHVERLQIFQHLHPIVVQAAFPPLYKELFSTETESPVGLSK

Chain of Cytochrome P450 3A4 (Homo sapiens) (P08684 whole entry, looked up): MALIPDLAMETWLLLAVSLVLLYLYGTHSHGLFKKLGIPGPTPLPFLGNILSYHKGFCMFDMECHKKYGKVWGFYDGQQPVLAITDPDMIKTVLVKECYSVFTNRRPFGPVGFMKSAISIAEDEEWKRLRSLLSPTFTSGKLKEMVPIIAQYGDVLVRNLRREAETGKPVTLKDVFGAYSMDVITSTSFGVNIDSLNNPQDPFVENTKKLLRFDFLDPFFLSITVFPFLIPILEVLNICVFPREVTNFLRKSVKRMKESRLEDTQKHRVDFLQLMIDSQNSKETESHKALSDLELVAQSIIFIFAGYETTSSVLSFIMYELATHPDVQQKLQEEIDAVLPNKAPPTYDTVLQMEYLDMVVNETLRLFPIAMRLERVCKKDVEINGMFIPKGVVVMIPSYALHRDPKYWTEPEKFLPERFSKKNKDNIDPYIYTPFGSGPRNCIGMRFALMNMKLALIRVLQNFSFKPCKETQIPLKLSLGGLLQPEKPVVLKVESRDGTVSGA
Chain of Tumor necrosis factor (Homo sapiens) (P01375 whole entry, looked up): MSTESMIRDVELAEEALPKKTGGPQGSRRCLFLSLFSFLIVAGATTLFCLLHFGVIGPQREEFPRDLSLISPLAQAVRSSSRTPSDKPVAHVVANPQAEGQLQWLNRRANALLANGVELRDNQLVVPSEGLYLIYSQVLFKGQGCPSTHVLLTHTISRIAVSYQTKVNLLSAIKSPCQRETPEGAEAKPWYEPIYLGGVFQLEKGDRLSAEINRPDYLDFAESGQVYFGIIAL

Turning to `C=CC(=O)OCCOCCOC(=O)C=C`, the Potency entry in experiment [1] and in experiment [17] was “inactive” each time. Further, the Potency in experiment [2] is 12.6 µM (active); in experiment [3], 15.8 µM (active); in experiment [4] it was 20 µM (active); in experiment [5] it was 10 µM (active); in experiment [6], 25.1 µM (active); in [7], 31.6 µM (active). Besides, the Potency in experiment [8] is 20 µM (active); in experiment [9], 15.8 µM (active); in experiment [10], 15.8 µM (active); in experiment [11], 12.6 µM (active); in experiment [12], 12.6 µM (active); in experiment [13], 25.1 µM (active). Moreover, in experiment [14], the Potency was 47.3 µM (active). The compound was classed as inactive in [15]. In [16], the activation was 2.82%. For the same compound, the max response in experiment [18] was 9.16%.

Consider `O=C1OC(O)C(C(Cl)Cl)=C1Cl` (centres undefined), for which the Potency result in [1] was “inactive”. Moreover, the Potency in experiment [2] was 20 µM (active); in experiment [4] it was 63.1 µM (active); in experiment [5], 12.6 µM (active); in experiment [6] it was 25.1 µM (active); in experiment [7] it was 25.1 µM (active); in [8] it was 25.1 µM (active). Also, the Potency is 25.1 µM (active) in experiment [9]; 25.1 µM (active) in [10]; 15.8 µM (active) in [11]; 12.6 µM (active) in experiment [12]; 29.8 µM (active) in experiment [14]; 26.6 µM (active) in [17]. Also, the activation is -17.9% in experiment [19] and -0.209% in [16]. Moreover, the max response in experiment [18] is -3.61%.

With `Oc1ccc2cc(SSc3ccc4cc(O)ccc4c3)ccc2c1`, the results for the Potency in experiment [1], in [13] and in [14] were 15.8 µM (active), 39.8 µM (active) and 13.3 µM (active), respectively. Also, the result in experiment [15] was inactive. For the same compound, in [18], the max response is -6.62%.

`C/C=C1\C(=O)C[C@H]2[C@@H]3CCC4=CC(=O)CC[C@]4(C)[C@H]3CC[C@]12C`: the Potency result in experiment [1] and in [3] was “inactive” each time. For the same compound, the Potency was 2.98 µM (active) in [14] and 33.5 µM (active) in [20]. Also, the call in [15] was inactive. Further, the activation in experiment [16] was -0.115%.

As to `c1cc(OCC2CO2)cc(OCC2CO2)c1` (centres undefined), the activation in [19] was 4.18% and -8.77%; in experiment [16], 4% and -2.73%. Moreover, in [15], the compound was called inactive. Moreover, in [18], the max response was -8.72% and -4.5%.

As for `CC(=O)Nc1ccc(C(=O)CCl)cc1`, the Potency result in experiment [1] is “inactive”. Moreover, the Potency in experiment [2] is 3.98 µM (active); in [3], 12.6 µM (active); in [4] it was 25.1 µM (active); in experiment [5] it was 3.98 µM (active); in [6], 5.01 µM (active); in experiment [7] it was 6.31 µM (active). The Potency is 7.94 µM (active) in [8]; 7.94 µM (active) in experiment [9]; 5.01 µM (active) in [10]; 3.98 µM (active) in experiment [11]; 3.16 µM (active) in experiment [12]; 39.8 µM (active) in [13]. Moreover, the Potency in experiment [20] was 9.44 µM (active); in experiment [17], 18.8 µM (active). Moreover, the activation in [19] is -4.98% and -25.5%; in [16], 3.94%.

For `O=C=Nc1ccc(Cc2ccc(N=C=O)cc2)cc1`, the Potency entry in [2], in experiment [3], in experiment [4], in experiment [5], in experiment [6] and in experiment [7] was “inactive” throughout. Moreover, the Potency entry in [8], in experiment [9], in [10], in experiment [11], in experiment [12] and in experiment [13] was “inactive” each time. For the same compound, the Potency entry in experiment [14], in experiment [20] and in experiment [17] was “inactive” in each case. Besides, in [19], the activation was 5.29% and -5.07%. Further, in [15], the outcome was inactive. For the same compound, the max response in experiment [18] is 1.83% and 4.61%.
